Out of some 350,000 compounds screened, about 6,000 (1.7%) were called active. Roughly 5% stayed inconclusive and do not appear here. No stated cut-off is given here; in the data, active means CPE inhibition above about 20% (passing the limit was not always enough); inconclusive means no clear call, values can overlap the other calls; tested in BHK-21 cells. The full list was thinned out, with actives kept by preference.
assay: inhibitors of DENV2 cytopathic effect, primary screen, cell-based, plate reader, single concentration (AID 651640); details: DENV2-infected cells, cytopathic effect rescue, at 9.99 µM, active compounds read high;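 further: 0% = median of neutral control wells and 100% = median of positive control wells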

Compound	CPE inhibition
O=C(C[C@H]1CC[C@H]2[C@@H](COC[C@H](O)CN2CCC(F)(F)F)O1)N1CCC(Cc2ccccc2)CC1	0.858% (inactive)
CCOC(=O)[C@]12CCCC=C1N(Cc1ccc3c(c1)OCO3)C(=O)[C@H](CC(=O)NCc1cccs1)C2	66.5% (active)
COc1ccc(C2=NN(C(=O)CCC(=O)O)C(c3cccs3)C2)cc1OC (configuration not stated)	-2.94% (inactive)
O=C(C[C@H]1CC[C@H](NC(=O)C2CCC2)[C@@H](CO)O1)Nc1nccs1	0.802% (inactive)
NC1=NC[C@@H](Cc2ccc(O)cc2)N1CC1CCCCC1	2.56% (inactive)
COC(=O)c1ccc(NC(=O)CSc2nc(N)c(NC(=O)c3ccc(Br)o3)c(=O)[nH]2)cc1	-4.82% (inactive)
COCCn1c(SCC(=O)Nc2cc(Cl)ccc2OC)nc2c(c1=O)SC(C)C2 (configuration not stated)	1.59% (inactive)
COCc1cn(CC[C@@H]2CC[C@@H](NC(=O)Cc3cccnc3)[C@@H](CO)O2)nn1	-4.68% (inactive)
CO[C@@H]1CN(C)C(=O)c2cc(NC(C)=O)ccc2OC[C@H](C)N(C(=O)Cc2ccccn2)C[C@@H]1C	-0.178% (inactive)
COc1ccc(CN(C)C[C@@H]2Oc3ccc(NC(=O)Nc4ccc(OC)cc4)cc3C(=O)N([C@H](C)CO)C[C@H]2C)cc1	-3.17% (inactive)
C[C@H](CO)N1C[C@H](C)[C@H](CN(C)S(=O)(=O)c2cn(C)cn2)OCCCC[C@H](C)Oc2ccc(N(C)C)cc2C1=O	1.23% (inactive)
COc1cccc(S(=O)(=O)N[C@H]2C=C[C@H](CC(=O)NCc3ccc(Cl)cc3)O[C@@H]2CO)c1	23.8% (active)
COc1ccc(NC(=O)N(C)C[C@H]2Oc3c(NC(=O)Nc4cccc5ccccc45)cccc3C(=O)N([C@H](C)CO)C[C@@H]2C)cc1	15.2% (inactive)
COc1ccccc1-c1sc2ccccc2c1-c1ccc(Br)nc1	24.6% (active)
C[C@@H]1CCCCO[C@H](CN(C)Cc2ccccc2)[C@@H](C)CN([C@H](C)CO)C(=O)c2cc(NC(=O)Cc3ccccc3)ccc2O1	-14% (inactive)
COc1ccc2c3c([nH]c2c1)[C@@H](CO)N(Cc1cc(F)ccc1F)CC31CCN(C(=O)C2CCC2)CC1	8.85% (inactive)
Cc1nnc(SCC(=O)N2CCOCC2)[nH]c1=O	58.6% (active)
Cc1noc(C)c1NC(=O)N(C)C[C@@H]1OCCCC[C@H](C)Oc2ccc(NC(=O)NC3CCCCC3)cc2C(=O)N([C@H](C)CO)C[C@@H]1C	-0.006% (inactive)
CN1OC[C@@H]2CN(C(=O)C(C)(C)C)[C@H](c3ccc(-n4ccnc4)cc3)C[C@@H]21	-4.59% (inactive)
COc1ccc(NC(=O)Nc2ccc3c(c2)C(=O)N([C@@H](C)CO)C[C@@H](C)[C@@H](CN(C)Cc2ccncc2)OCCCC[C@@H](C)O3)cc1	-9.1% (inactive)
Cc1ccc(S(=O)(=O)N(CCc2ccccc2)c2ccc3c(c2)C2CC3CCN2C(=O)OCc2ccccc2)cc1 (configuration not stated)	-3.72% (inactive)
CCCOC(=O)c1c(NC(=O)c2cnn3c2NC(c2ccccc2)CC3C(F)(F)F)sc2c1CCCC2 (configuration not stated)	84.1% (active)
O=C([C@@H]1[C@@H](CO)[C@@H]2Cn3c(ccc(C4=CCCCC4)c3=O)[C@H]1N2Cc1nccs1)N1CCCCC1	-3.86% (inactive)

Compound	CPE inhibition
O=C(NC1CCCC1)[C@H]1[C@H](CO)[C@H]2Cn3c(cccc3=O)[C@H]2N1C(=O)NC1CCCC1	1.25% (inactive)
C[C@H](CO)N1C[C@H](C)[C@H](CN(C)C(=O)Nc2ccc(F)cc2)Oc2c(NC(=O)c3cnccn3)cccc2C1=O	29.3% (active)
Cc1noc(C)c1S(=O)(=O)Nc1ccc2c(c1)C(=O)N([C@H](C)CO)C[C@H](C)[C@H](CN(C)S(C)(=O)=O)OCCCC[C@H](C)O2	-2.38% (inactive)
C[C@@H]1CN([C@@H](C)CO)S(=O)(=O)c2ccc(Br)cc2O[C@H]1CN(C)S(=O)(=O)c1ccccc1	-1.43% (inactive)
O=C(NCCc1c[nH]c2ccccc12)c1cccc(Br)c1	0.922% (inactive)
CC(C)NC(=O)N1[C@H](CO)[C@@H]2c3ccccc3N(C(=O)c3ccccc3F)C[C@@H]21	54.6% (active)
C[C@H](CO)N1C[C@H](C)[C@H](CN(C)CC2CCCCC2)Oc2ccc(NC(=O)C3CCCCC3)cc2C1=O	0.912% (inactive)
COc1ccc2sc(-c3ccccc3OC)c(-c3ccc(OCCN4CCCC4)cc3)c2c1	-8.2% (inactive)
O=S(=O)(c1ccccc1)N1CC[C@@H]2[C@@H](CO)Nc3ccc(C#Cc4cccc(F)c4)cc3[C@@H]21	1.91% (inactive)
O=C(Nc1ccc(-c2ccccc2)cc1)[C@@H]1[C@@H](CO)[C@@H]2Cn3c(cccc3=O)[C@H]1N2Cc1ccncc1	-0.731% (inactive)
COc1ccc(CN2C[C@H]3CON(C)[C@H]3C[C@H]2c2ccc(-c3cccc(F)c3)cc2)cc1	27.4% (active)
Cc1noc(C)c1S(=O)(=O)N(C)C[C@@H]1OCCCC[C@H](C)Oc2ccc(NC(=O)Nc3ccc4c(c3)OCO4)cc2C(=O)N([C@H](C)CO)C[C@H]1C	27.1% (active)
CN1C(=O)c2cc(NC(=O)c3cccs3)ccc2OC[C@H]2O[C@@H](CC(=O)NCC3CC3)CC[C@@H]21	-3.31% (inactive)
C[C@H](NC(=O)N(C)C[C@@H]1OCc2ccccc2-c2ccccc2C(=O)N([C@H](C)CO)C[C@@H]1C)c1ccccc1	3.49% (inactive)
C[C@@H]1CCCCO[C@@H](CN(C)C(=O)NC2CCCCC2)[C@@H](C)CN([C@@H](C)CO)C(=O)c2cc(NC(=O)C3CCCCC3)ccc2O1	-1.85% (inactive)
O=C(N[C@H]1CC[C@H](CCNS(=O)(=O)c2ccc(F)cc2)O[C@H]1CO)C1CCC1	0.0715% (inactive)
COc1ccc(/C=C/C(=O)c2ccc(OC)cc2O)cc1	64.1% (active)
O=S(=O)(N[C@@H]1CC[C@@H](CCn2cc(-c3ccccn3)nn2)O[C@@H]1CO)c1cccc(Cl)c1	14.3% (inactive)
CN(C)C(=O)[C@@H]1[C@@H](CO)[C@@H]2Cn3c(cccc3=O)[C@@H]2N1C(=O)C1CCC1	-0.032% (inactive)
O=C(NCCCN1CCCCC1)C1CC(=O)N(CCc2ccccc2)C1 (configuration not stated)	4.06% (inactive)
CCN(CC(=O)NCc1cccs1)C(=O)c1cccc(S(=O)(=O)Nc2ccccc2OC)c1	0.937% (inactive)
CO[C@@H]1CN(C)C(=O)c2ccc(NC(=O)c3ccccn3)cc2OC[C@@H](C)N(C(=O)C2CCCCC2)C[C@H]1C	-2.92% (inactive)
O=C(O)c1ccc(N/N=C/c2cn(-c3ccccc3)nc2-c2cccs2)cc1	-1.67% (inactive)

Compound	CPE inhibition
CCOC(=O)[C@]12CCC=C1N(Cc1ccco1)C(=O)[C@H](CC(=O)N1CCSCC1)C2	-4% (inactive)
Cc1noc(C)c1NC(=O)Nc1ccc2c(c1)C(=O)N([C@@H](C)CO)C[C@H](C)[C@H](CN(C)Cc1ccc(-c3ccccc3)cc1)O2	-1.16% (inactive)
Cc1cccc(C(=O)NC2CCN(CC(=O)Nc3cccc(Cl)c3)CC2)c1	39% (active)
C[C@H]1CN([C@@H](C)CO)C(=O)Cc2cc(NC(=O)Cc3ccccc3)ccc2O[C@@H]1CN(C)Cc1ccc(Cl)c(Cl)c1	11.1% (inactive)
CCN(C[C@H]1[C@H](c2ccc(-c3ccccc3)cc2)[C@H](CO)N1CC1CC1)C(C)=O	-11.4% (inactive)
C[C@@H](NC(=O)C[C@@H]1CC[C@@H](NC(=O)C2CCOCC2)[C@@H](CO)O1)c1ccccc1	11.3% (inactive)
CC=Cc1ccc2n(c1=O)C[C@@H]1[C@@H](CO)[C@H](C(=O)NCCc3ccccc3)N(C(C)=O)[C@H]21 (mixture of isomers)	-2.04% (inactive)
CCOC(=O)[C@H]1[C@H]2COc3ccc(C)cc3[C@@H]2N2C(=O)CN(Cc3ccc(F)cc3)C(=O)[C@@]12C	-7.57% (inactive)
COc1ccc2c(C)c(CCC(=O)NC3CC3)c(=O)oc2c1C	63.2% (active)
Cc1ccc(S(=O)(=O)N(C)C[C@H]2OCc3ccccc3-c3ccccc3C(=O)N([C@@H](C)CO)C[C@@H]2C)cc1	0.795% (inactive)
CO[C@H]1CN(C)C(=O)c2cc(NS(=O)(=O)c3ccc(C)cc3)ccc2OC[C@H](C)NC[C@H]1C	-0.879% (inactive)
CN1CCN(C(=O)C[C@@H]2CC[C@@H]3[C@@H](COc4ccc(NC(=O)c5ccc(F)c(F)c5)cc4C(=O)N3C)O2)CC1	-5.7% (inactive)
CN(C)CC(=O)N[C@H]1CC[C@H](CCNC(=O)Nc2ccc(F)cc2)O[C@H]1CO	6.32% (inactive)
O=C(/C=C(O)/C=C/c1ccc(O)cc1)/C=C/c1ccc(O)cc1	61.1% (active)
Cc1ccc(C)c(CN2CCC(CNC(=O)C3CCCN(c4ncnc5c4nc4n5CCCCC4)C3)CC2)c1 (configuration not stated)	3.53% (inactive)
CC(C)C#Cc1ccc([C@H]2[C@H](CO)N3CCCCN(C(=O)c4ccc(F)cc4)C[C@@H]23)cc1	10.5% (inactive)
CCc1ccc(OC(C)C(=O)Nc2ccc(S(=O)(=O)Nc3cc(C)on3)cc2)cc1 (configuration not stated)	2.4% (inactive)
CO[C@H]1CN(C)C(=O)c2ccc(NC(=O)C3CC3)cc2OC[C@H](C)N(Cc2ccncc2)C[C@@H]1C	-0.282% (inactive)
CC(C)C[C@H](NC(=O)CC1CCCC1)C(=O)N1CCC[C@H]1C(=O)NCc1ccccc1	-0.111% (inactive)
Cc1cccc([C@H]2[C@@H]3C=CC[C@@H](C)[C@@H]3C(=O)N2Cc2ccccc2)c1	-1.21% (inactive)
O=C(CN1CCOCC1)Nc1ccccc1	1.83% (inactive)
